Experiment [1] can be described thus: qHTS for Inhibitors of the Functional Ribonucleoprotein Complex (vRNP) of Lassa (LASV) Arenavirus: LASV Primary Screen - GLuc reporter signal (AID 1347082). Note: nearly all actives have a fitted effect of over 60% in size.
Experiment [2] in a line: qHTS for Inhibitors of the Functional Ribonucleoprotein Complex (vRNP) of Lassa (LASV) Arenavirus: Viability assay - alamar blue signal for LASV Primary Screen (AID 1347083). Note: nearly all actives have a fitted effect of over 80% in size. In general terms: qHTS replaces the single test concentration by a dilution series.
Experiment [3] in a line: qHTS for Inhibitors of the Functional Ribonucleoprotein Complex (vRNP) of Lymphocytic Choriomeningitis Arenaviruses (LCMV): Viability assay - alamar blue signal for LCMV Primary Screen (AID 1347085). Note: nearly all actives have a fitted effect of over 80% in size.

For 36 compounds, Potency results are on record in PubChem BioAssay (NCATS).

Results filed as inconclusive are left out. Activity calls are given as the source filed them. Calls come from the whole dose curve; tested in HEK293 reporter line.
Note: series mostly up to about 57 µM.

Consider `Cc1c(N)nc([C@H](CC(N)=O)NC[C@H](N)C(N)=O)nc1C(=O)N[C@H](C(=O)N[C@H](C)[C@@H](O)[C@H](C)C(=O)N[C@H](C(=O)NCCc1nc(-c2nc(C(=O)NCCCCN=C(N)N)cs2)cs1)[C@@H](C)O)[C@@H](O[C@@H]1O[C@@H](CO)[C@@H](O)[C@H](O)[C@@H]1O[C@H]1O[C@H](CO)[C@@H](O)[C@H](OC(N)=O)[C@@H]1O)c1cnc[nH]1`, for which the Potency entry in experiment [1] and in experiment [2] was “inactive” throughout.

As to `CN1Cc2cc(C(=O)N3CCC(C4CCNCC4)CC3)ccc2NC(CC(=O)O)C1=O` (configuration not stated), the Potency result in experiment [1], in experiment [2] and in experiment [3] was “inactive” throughout.

With `OCCN1CCN(CC/C=C2/c3ccccc3Sc3ccc(C(F)(F)F)cc32)CC1`, the Potency result in experiment [1], in experiment [2] and in experiment [3] was “inactive” throughout.

With `CCOC(=O)c1ccc(OCCN2C[C@H](O)[C@@H](O)[C@H](O)[C@H]2CO)cc1`, the Potency result in experiment [1], in experiment [2] and in experiment [3] was “inactive” in each case.

Consider `NC(=O)NC1NC(=O)NC1=O` (configuration not stated), for which the Potency entry in experiment [1], in experiment [2] and in experiment [3] was “inactive” each time.

As for `Cc1cc(-n2nc3ccc(Cl)cc3n2)c(O)c(C(C)(C)C)c1`, the Potency entry in experiment [1], in experiment [2] and in experiment [3] was “inactive” each time.

On to `CCCCCC[C@@H](CCC)C(=O)O`, for which the Potency entry in experiment [1], in experiment [2] and in experiment [3] was “inactive” throughout.

Consider `NC(N)=Nc1nc(CSCC/C(N)=N/S(N)(=O)=O)cs1`, for which the Potency result in experiment [1], in experiment [2] and in experiment [3] was “inactive” each time.

On to `O=C1C(O)=C(O)C(=O)C(O)=C1O`, for which the Potency entry in experiment [1], in experiment [2] and in experiment [3] was “inactive” in each case.

Consider `COC(=O)c1ccc(NC(C)=O)cc1OC`, for which the Potency entry in experiment [1], in experiment [2] and in experiment [3] was “inactive” in each case.

With `Cc1nc2c([nH]1)c(=O)n(C)c(=O)n2Cc1ccco1`, the Potency result in experiment [1], in experiment [2] and in experiment [3] was “inactive” throughout.

Take `CCCCCCCCCCCCCCCCCC(=O)O`: the Potency result in experiment [1], in experiment [2] and in experiment [3] was “inactive” throughout.

For the compound `Nc1ccc(C(=O)O)cc1`, the Potency entry in experiment [1], in experiment [2] and in experiment [3] was “inactive” each time.

Consider `CC(=O)c1ccc(S(=O)(=O)NC(=O)NC2CCCCC2)cc1`, for which the Potency result in experiment [1], in experiment [2] and in experiment [3] was “inactive” each time.

As for `Cc1ccc(C(C)C)cc2c(C)ccc1-2`, the Potency result in experiment [1], in experiment [2] and in experiment [3] was “inactive” throughout.

For the compound `CC(NN)c1ccccc1` (configuration not stated), the Potency entry in experiment [1], in experiment [2] and in experiment [3] was “inactive” throughout.

As for `NCCCCCC(=O)O`, the Potency result in experiment [1], in experiment [2] and in experiment [3] was “inactive” throughout.

`CCOC(=O)C1=C(C)NC(C)=C(C(=O)OC)C1c1cccc([N+](=O)[O-])c1` (configuration not stated): the Potency entry in experiment [1], in experiment [2] and in experiment [3] was “inactive” throughout.

As to `COc1ccc(/C=N/NC(=O)c2ccncc2)cc1OC`, the Potency entry in experiment [1], in experiment [2] and in experiment [3] was “inactive” each time.

As for `CC(=O)NC(=O)c1ccccc1O`, the Potency result in experiment [1], in experiment [2] and in experiment [3] was “inactive” throughout.

Consider `CC1(C)Oc2ccc(C#N)cc2[C@@H](N2CCCC2=O)[C@@H]1O`, for which the Potency result in experiment [1], in experiment [2] and in experiment [3] was “inactive” each time.

As to `CCOc1nc2cccc(C(=O)O)c2n1Cc1ccc(-c2ccccc2-c2nn[nH]n2)cc1`, the Potency entry in experiment [1], in experiment [2] and in experiment [3] was “inactive” throughout.

`NC1CCN(c2nc3c(cc2F)c(=O)c(C(=O)O)cn3-c2ccc(F)cc2F)C1` (configuration not stated): the Potency entry in experiment [1], in experiment [2] and in experiment [3] was “inactive” in each case.

Take `CN(CC1(C)CCCO1)S(=O)(=O)c1ccc(Cl)c(S(N)(=O)=O)c1` (configuration not stated): the Potency result in experiment [1], in experiment [2] and in experiment [3] was “inactive” in each case.

`O=C(OCCN1CCOCC1)c1cccnc1Nc1cccc(C(F)(F)F)c1`: the Potency result in experiment [1], in experiment [2] and in experiment [3] was “inactive” throughout.

Regarding `CC(CSC(=O)c1ccccc1)C(=O)N1C[C@@H](Sc2ccccc2)C[C@H]1C(=O)O` (some centres not stated), the Potency entry in experiment [1], in experiment [2] and in experiment [3] was “inactive” each time.

Consider `CC(C)OP(=O)(CP(=O)(OC(C)C)OC(C)C)OC(C)C`, for which the Potency result in experiment [1], in experiment [2] and in experiment [3] was “inactive” in each case.

In the case of `C[C@]12CCC(=O)C=C1CC[C@H]1[C@@H]3CC[C@](O)(C(=O)CO)[C@@]3(C)C[C@H](O)[C@@]12F`, the Potency result in experiment [1], in experiment [2] and in experiment [3] was “inactive” each time.

As to `CCCCCCCCCCCCCCCCN`, the Potency entry in experiment [1], in experiment [2] and in experiment [3] was “inactive” in each case.

For `CC(=O)NCCCCCC(=O)O`, the Potency entry in experiment [1], in experiment [2] and in experiment [3] was “inactive” each time.

As to `CC1(C)O[C@@H]2C[C@H]3[C@@H]4CCC5=CC(=O)C=C[C@]5(C)[C@@]4(F)[C@@H](O)C[C@]3(C)[C@]2(C(=O)CO)O1`, the Potency entry in experiment [1], in experiment [2] and in experiment [3] was “inactive” throughout.

As to `CC[C@H](C)C(=O)O[C@H]1C[C@H](O)C=C2C=C[C@H](C)[C@H](CC[C@@H](O)C[C@@H](O)CC(=O)O)[C@H]21`, the Potency result in experiment [1], in experiment [2] and in experiment [3] was “inactive” each time.

As for `C=CCN1CCc2nc(N)sc2CC1`, the Potency entry in experiment [1], in experiment [2] and in experiment [3] was “inactive” throughout.

Take `CO[C@@]1(NC(=O)CSC[C@@H](N)C(=O)O)C(=O)N2C(C(=O)O)=C(CSc3nnnn3C)CS[C@@H]21`: the Potency entry in experiment [1], in experiment [2] and in experiment [3] was “inactive” each time.

As for `C1COC(NC(C2CC2)C2CC2)=N1`, the Potency entry in experiment [1], in experiment [2] and in experiment [3] was “inactive” throughout.

Take `Cc1cc(=O)oc2cc(O[C@@H]3SC[C@@H](O)[C@H](O)[C@H]3O)ccc12`: the Potency result in experiment [1], in experiment [2] and in experiment [3] was “inactive” in each case.
